Data as given in PubChem BioAssay (NCATS).
Results filed as inconclusive are left out. Active and inactive are the calls of the source. The call rests on the fitted dose curve; in most records, active means well fitted inhibition curve with a large enough effect; inconclusive means small, poorly fitted or top-dose-only effect; inactive means flat fitted curve, though single readings scatter.

test system: HEK293; experiment: Cytotoxic Profiling of Annotated Libraries Using Quantitative High-Throughput Screening (AID 1296008); conditions: Five cell lines viability, CellTiter-Glo ATP luminescence, 48-72 h; max response: stronger effect = lower value; further: nearly all actives have a fitted effect of over 60% in size
How it was run: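 Compounds were pin-transferred onto cells and incubated 48 or 72 hr at 37 degree Celsius, 95% humidity. CellTiter-Glo was added, plates sat 10 min at room temperature, then ATP-coupled luminescence was imaged as the viability read-out.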
On the % scale 0 is the no-effect control and ±100 the full control effect.

| SMILES | max response | outcome |
| --- | --- | --- |
| O=C(Nc1nc2ccccc2n1CCc1ccccc1)c1ccccc1 | -110% (inactive) |  |
| C=C1CC2C(C)(CCC(=O)O)C(C(C)(C)O)CCC2(C)C2C(=O)OC(C)(C(=O)OC)C(=O)C12C (centres undefined) | 3.75% (inactive) |  |
| Cc1cc(=O)oc2c(C=O)c(O)ccc12 |  | inactive |
| C1CCC[C@H]2CCCN3CC[C@@H](CCCCCC[C@@H]4CCCN5CC[C@@H](CC1)O[C@@H]45)O[C@@H]23 | 4.46% (inactive) |  |
